Results reported in ChEMBL document CHEMBL4513146, “CO-ADD screening of Karazin Kharkiv National University (Ukraine) compounds”.
Results with a measured potency or affinity are listed apart.

Legend:
[1] = test system: Staphylococcus aureus; conditions: Concentration 32 ug.mL-1;; ASSAY_TEST Inhibition of Bacterial Growth; detection method Absorption (OD600); MEDIA CAMHB; plate type 384well; NBS; CORNING #3640; time 18 hr
[2] = test system: Escherichia coli; conditions: Concentration 32 ug.mL-1;; ASSAY_TEST Inhibition of Bacterial Growth; detection method Absorption (OD600); MEDIA CAMHB; plate type 384well; NBS; CORNING #3640; time 18 hr

NC(=O)Cn1nc2n(CCC(=O)NC3CCCCC3)c(=O)c3ccccc3n2c1=O was tested, and the Inhibition [1] was 4.99% and the Inhibition [2] was 0.77%.

COc1ccc(CCNC(=O)Cn2nc3c(N4CCOCC4)nccn3c2=O)cc1OC gave an Inhibition [1] of 21.7% and an Inhibition [2] of 0.1%.

Molecule Cc1cccc(N(C)C(=O)Cn2nc3cc(C)nc(Nc4ccc(F)c(C)c4)n3c2=O)c1 has an Inhibition [1] of 1.96% and an Inhibition [2] of -7.99%.

Cc1ccc(NC(=O)Cn2nc3c(N4CCCC(C)C4)nccn3c2=O)cc1C (configuration not stated) was tested, and the Inhibition [1] was -5.07% and the Inhibition [2] was -2.82%.

Molecule O=c1c2nn(Cc3ccc(F)cc3)c(=O)n2ccn1-c1ccccc1 has an Inhibition [1] of 14.99% and an Inhibition [2] of -4.05%.

In the case of CCCn1c(=O)c2ccc(C(=O)NC3CCCCC3)cc2n2c(=O)n(CC#N)nc12, the Inhibition [1] is reported as 0.58% and the Inhibition [2] is reported as 2.29%.

In the case of O=c1c2sccc2n2c(SCc3cccc(C(F)(F)F)c3)nnc2n1Cc1ccc(F)cc1, the Inhibition [1] is reported as 9.81% and the Inhibition [2] is reported as -1.38%.

Molecule O=S(=O)(c1ccc2nncn2c1)N(Cc1ccc(Cl)cc1)c1ccc2c(c1)OCO2 has an Inhibition [1] of 11.62% and an Inhibition [2] of -6.36%.

Work on COc1ccc(C(=O)CSc2nnc3c(=O)n(-c4ccccc4)ccn23)cc1OC yielded an Inhibition [1] of -10.93% and an Inhibition [2] of -14.26%.

Work on CN(C)C(=O)CSc1nnc2c(=O)n(-c3ccc(F)cc3)ccn12 yielded an Inhibition [1] of 8.32% and an Inhibition [2] of 0.14%.

CCOc1ccccc1NC(=O)Cn1nc2c3c4c(sc3ncn2c1=O)CCCC4 was tested, and the Inhibition [1] was -4.82% and the Inhibition [2] was -7.86%.

C=Cc1ccc(Cn2nc3c(=O)n(-c4cccc(Cl)c4C)ccn3c2=O)cc1 was tested, and the Inhibition [1] was -2.71% and the Inhibition [2] was -4.95%.

CSc1cccc(NC(=O)Cn2nc3c(Sc4ccccc4)nccn3c2=O)c1 was tested, and the Inhibition [1] was -5% and the Inhibition [2] was -10.44%.

Molecule Cc1nnc2ccc(S(=O)(=O)N(CC(=O)OC(C)(C)C)c3ccc4c(c3)OCO4)cn12 has an Inhibition [1] of 2.93% and an Inhibition [2] of -7.09%.

With Cc1ccc(NC(=O)Cn2nc3c(SC4CCCCC4)nccn3c2=O)cc1 the Inhibition [1] was 10.51% and the Inhibition [2] was -0.3%.

In the case of CCc1ccc(N(Cc2ccccc2C)S(=O)(=O)c2cccn3c(C)nnc23)cc1, the Inhibition [1] is reported as 9.52% and the Inhibition [2] is reported as -5.19%.

COc1ccc(OC)c(NC(=O)Cn2nc3ccc(-c4ccc(Cl)cc4)nn3c2=O)c1 was tested, and the Inhibition [1] was 10.25% and the Inhibition [2] was -2.3%.

Cc1ccccc1NC(=O)Cn1nc2c3cc(-c4ccc(Cl)cc4)nn3ccn2c1=O was tested, and the Inhibition [1] was 14.21% and the Inhibition [2] was 4.06%.

COc1ccc(NC(=O)Cn2nc3cc(C)nc(Nc4cc(C)cc(C)c4)n3c2=O)cc1 gave an Inhibition [1] of 9.51% and an Inhibition [2] of -1.23%.

O=C(Cn1nc2ccc(Sc3cccc(F)c3)nn2c1=O)Nc1cccc(C(F)(F)F)c1 showed an Inhibition [1] of 5.63% and an Inhibition [2] of -8.75%.

Cc1ccc(-c2ccc3nn(CC(=O)N4CCN(c5ccccc5F)CC4)c(=O)n3n2)cc1C gave an Inhibition [1] of 3.55% and an Inhibition [2] of -1.18%.

Cc1ccc(Oc2nccn3c(=O)n(CC(=O)Nc4ccc(C)cc4Cl)nc23)cc1 was tested, and the Inhibition [1] was 6.09% and the Inhibition [2] was 0.24%.

Molecule CC(C)c1ccc(Oc2nc3ccccc3n3c(=O)n(CC(=O)Nc4ccc5c(c4)OCO5)nc23)cc1 has an Inhibition [1] of 7.37% and an Inhibition [2] of 4.92%.

Molecule Cc1c(Cl)cccc1-n1ccn2c(=O)n(Cc3ccc(F)cc3)nc2c1=O has an Inhibition [1] of 2.79% and an Inhibition [2] of -11.88%.

COc1ccc(CN(c2ccc(OC)cc2)S(=O)(=O)c2ccc3nnc(C)n3c2)cc1 gave an Inhibition [1] of 4.23% and an Inhibition [2] of -1.31%.

Work on COc1cccc(-n2ccn3c(SCC(=O)Nc4ccc(F)cc4F)nnc3c2=O)c1 yielded an Inhibition [1] of 12.12% and an Inhibition [2] of -6.2%.

Cc1ccccc1CN(c1cccc(F)c1)S(=O)(=O)c1ccc2nncn2c1 gave an Inhibition [1] of -9.31% and an Inhibition [2] of -3.51%.

CCc1nnc2c(S(=O)(=O)N(Cc3cccc(C)c3)c3ccc(Cl)cc3)cccn12 showed an Inhibition [1] of 8.39% and an Inhibition [2] of 0.27%.

COc1cc(NC(=O)Cn2nc3c(Oc4ccccc4)nccn3c2=O)cc(OC)c1 gave an Inhibition [1] of 11.4% and an Inhibition [2] of 1.31%.

In the case of O=C(Cn1nc2c(Sc3cccc(F)c3)nccn2c1=O)Nc1cccc(Br)c1, the Inhibition [1] is reported as 3.89% and the Inhibition [2] is reported as 0.56%.

Work on COc1ccccc1-n1ccn2c(SCC(=O)Nc3ccc4c(c3)OCCO4)nnc2c1=O yielded an Inhibition [1] of 18.21% and an Inhibition [2] of -1.11%.

O=C(Cn1nc2ccc(SCc3ccc(Cl)cc3)nn2c1=O)Nc1ccccc1C(F)(F)F gave an Inhibition [1] of 4.98% and an Inhibition [2] of -5.74%.

COc1ccccc1-n1ccn2c(SCc3ccccc3F)nnc2c1=O gave an Inhibition [1] of 11.33% and an Inhibition [2] of -2.76%.

Molecule O=C(Cn1nc2ccc(SCc3ccc(Cl)cc3)nn2c1=O)Nc1ccccc1 has an Inhibition [1] of 5.05% and an Inhibition [2] of -4.3%.

With CCCCn1c(=O)c2sccc2n2c(=O)n(CC(=O)c3ccc(OC)cc3)nc12 the Inhibition [1] was 3.9% and the Inhibition [2] was 0.74%.

Molecule Cc1ccc(NC(=O)CSc2nnc3c(=O)n(-c4ccccc4)ccn23)c(C)c1 has an Inhibition [1] of 7.2% and an Inhibition [2] of -16.98%.

In the case of CCCc1nnc2c(=O)n(CC(=O)Nc3cccc(C#N)c3)c3ccccc3n12, the Inhibition [1] is reported as 1.38% and the Inhibition [2] is reported as -7.78%.

CC(C)CCn1c(=O)c2ccccc2n2c(=O)n(CC#N)nc12 gave an Inhibition [1] of 16.96% and an Inhibition [2] of 1.73%.

In the case of CC1CCCN(c2nccn3c(=O)n(CC(=O)Nc4ccc5c(c4)OCO5)nc23)C1 (configuration not stated), the Inhibition [1] is reported as -13.51% and the Inhibition [2] is reported as -11.79%.

In the case of CCc1ccccc1Sc1nccn2c(=O)n(CC(=O)Nc3cccc(C)c3)nc12, the Inhibition [1] is reported as 2.29% and the Inhibition [2] is reported as -6.79%.

CC(C)c1nnc2c(=O)n(CC(=O)Nc3cc(Cl)ccc3Cl)c3ccccc3n12 gave an Inhibition [1] of 3.75% and an Inhibition [2] of 5.3%.

Cc1ccc(Cn2c(=O)c3ccc(C(=O)NC4CCCC4)cc3n3c(=O)n(CC#N)nc23)cc1 showed an Inhibition [1] of 2.21% and an Inhibition [2] of 1.56%.

Cc1ccccc1Oc1nccn2c(=O)n(CC(=O)Nc3cc(F)ccc3F)nc12 gave an Inhibition [1] of 11.37% and an Inhibition [2] of -2.39%.

CCOc1ccc(NC(=O)Cn2c(=O)c3nnc(C(C)C)n3c3ccccc32)cc1 showed an Inhibition [1] of 13.61% and an Inhibition [2] of 5.76%.

CCCCOc1ccc(-c2cc3c4nnc(SCC(=O)NCc5ccccc5)n4ccn3n2)cc1 gave an Inhibition [1] of -2.73% and an Inhibition [2] of -6.82%.

Cc1ccc(-n2ccn3c(SCC(=O)c4c[nH]c5ccccc45)nnc3c2=O)cc1C gave an Inhibition [1] of 8.58% and an Inhibition [2] of 3.16%.

In the case of Cc1nnc2c(=O)n(CC(=O)Nc3ccc(Cl)cc3)c3ccccc3n12, the Inhibition [1] is reported as 6.71% and the Inhibition [2] is reported as 2.85%.

Work on O=C(CSc1nnc2c(=O)n(-c3ccc(Br)cc3)ccn12)Nc1ccc(F)cc1 yielded an Inhibition [1] of 9.36% and an Inhibition [2] of -1.5%.

Cc1nnc2c(S(=O)(=O)N(Cc3cccc(F)c3)c3ccc(C(C)C)cc3)cccn12 was tested, and the Inhibition [1] was 15.47% and the Inhibition [2] was -0.86%.

Molecule COc1ccc(N(Cc2cccc(C)c2)S(=O)(=O)c2ccc3nnc(C)n3c2)cc1 has an Inhibition [1] of 2.37% and an Inhibition [2] of -2.14%.

Cc1ccc(-c2cc3c4nn(CC(=O)Nc5ccc(C)c(Cl)c5)c(=O)n4ccn3n2)cc1C was tested, and the Inhibition [1] was -5.06% and the Inhibition [2] was -1.24%.

Work on Cc1ccccc1Oc1nc2ccccc2n2c(=O)n(CC(=O)Nc3ccccc3C(F)(F)F)nc12 yielded an Inhibition [1] of -0.26% and an Inhibition [2] of -3.73%.

Cc1nnc2c(=O)n(CC(=O)Nc3ccccc3F)c3ccccc3n12 was tested, and the Inhibition [1] was -11.2% and the Inhibition [2] was 1.77%.

COc1ccc(NC(=O)CSc2nnc3c(=O)n(-c4cccc(F)c4)ccn23)cc1OC showed an Inhibition [1] of 3.1% and an Inhibition [2] of -11.05%.

COc1ccc(CNC(=O)Cn2nc3c(N4CCN(c5ccccc5)CC4)nccn3c2=O)cc1 showed an Inhibition [1] of 21.01% and an Inhibition [2] of 2.9%.

In the case of C=Cc1ccc(CN(c2ccc(Cl)cc2)S(=O)(=O)c2cccn3c(C)nnc23)cc1, the Inhibition [1] is reported as 6.06% and the Inhibition [2] is reported as -3.28%.

Molecule O=C(CSc1nnc2ccc(C(=O)NCc3ccccc3)cn12)Nc1ccccc1Br has an Inhibition [1] of 7.29% and an Inhibition [2] of -1.34%.

Work on Cc1ccc(NC(=O)Cn2nc3c(N4CC(C)CC(C)C4)nccn3c2=O)c(F)c1 (configuration not stated) yielded an Inhibition [1] of 10.72% and an Inhibition [2] of 1.48%.

In the case of COc1cccc(NC(=O)Cn2c(=O)c3nnc(C(C)C)n3c3ccccc32)c1, the Inhibition [1] is reported as 22.3% and the Inhibition [2] is reported as 0.77%.

Work on Cc1ccc(NC(=O)Cn2nc3c4c5c(sc4ncn3c2=O)CCCC5)c(Cl)c1 yielded an Inhibition [1] of -4.74% and an Inhibition [2] of -9.07%.

In the case of COc1ccc(N2CCN(C(=O)Cn3nc4ccc(-c5ccc(Cl)cc5)nn4c3=O)CC2)cc1, the Inhibition [1] is reported as 9.33% and the Inhibition [2] is reported as -1.38%.

With Cc1ccc(NC(=O)Cn2nc3c4cc(-c5ccc(Cl)cc5)nn4ccn3c2=O)cc1C the Inhibition [1] was 10.49% and the Inhibition [2] was 3.51%.

Molecule O=C(Cn1nc2c3cc(-c4ccc(Cl)cc4)nn3ccn2c1=O)Nc1ccc(F)cc1 has an Inhibition [1] of 7.29% and an Inhibition [2] of 4.85%.

With COc1cccc(Sc2nc3ccccc3n3c(=O)n(CC(=O)N4CCCc5ccccc54)nc23)c1 the Inhibition [1] was -3.45% and the Inhibition [2] was -7.6%.

Cc1ccc(C)c(-c2cc3c4nnc(CCC(=O)NCCc5ccc(Cl)cc5)n4ccn3n2)c1 was tested, and the Inhibition [1] was 5.83% and the Inhibition [2] was 3.02%.

In the case of CCOc1ccc(-n2ccn3c(SC(C)C(=O)Nc4cc(OC)cc(OC)c4)nnc3c2=O)cc1 (configuration not stated), the Inhibition [1] is reported as 1.84% and the Inhibition [2] is reported as 2.97%.

Work on COc1cccc(Sc2nc3ccccc3n3c(=O)n(CC(=O)Nc4ccc(C)cc4)nc23)c1 yielded an Inhibition [1] of 4.18% and an Inhibition [2] of -1.95%.

Cc1[nH]c2ccccc2c1C(=O)CSc1nnc2c(=O)n(-c3ccccc3)ccn12 was tested, and the Inhibition [1] was 16.56% and the Inhibition [2] was -0.61%.

Molecule COc1ccc(-c2cc3c4nn(CC(=O)Nc5ccc(F)cc5)c(=O)n4ccn3n2)cc1 has an Inhibition [1] of -1.37% and an Inhibition [2] of -7.82%.

For O=C(Cn1nc2c(SC3CCCCC3)nccn2c1=O)Nc1ccc(F)c(Cl)c1, the Inhibition [1] was -11.33% and the Inhibition [2] was -12.19%.

Molecule COc1ccccc1NC(=O)Cn1nc2c3cc(-c4ccc(C)c(C)c4)nn3ccn2c1=O has an Inhibition [1] of 6.99% and an Inhibition [2] of 2.41%.
